Several values for one entry are separate records, joined by “and”; a condition that tells them apart may be missing. Equal values may be shown once. Where a structure was tested more than once in an assay, its records may differ in their call. Activity calls are given as the source filed them. The calls were made as follows: active = hit-call score of the fitted dose curve at least 0.9, where 1 is the maximum; inactive = score below 0.9.

The source of these data is PubChem BioAssay (EPA / NIEHS).

Read-out in this experiment: HGF (gene 3082)
The experiment in a line: LTEA_HepaRG_HGF: Life Technologies and Expression Analysis (LTEA) Assay for Hepatocyte Growth Facto (HGF) using HepaRG (AID 2283505). As to conditions: mRNA level, 48 h; actives raise or lower the signal. As to the method: LTEA_HepaRG is a cell based, multiplexed-readout assay that uses HepaRG, a human liver cell line, with measurements taken at 48 hours after chemical dosing on a 96-well plate.LTEA_HepaRG_HGF is one of 102 assay component(s) measured in the LTEA HepaRG cell culture assay. It is a marker of Cell proliferation, survival, death.Data from the assay component LTEA_HepaRG_HGF was analyzed into 1 endpoint. This assay endpoint, LTEA_HepaRG_HGF, was analyzed with bidirectional fitting relative to DMSO as the negative control and baseline of activity. Using a type of inducible reporter, measures of mRNA induction for gain or loss-of-signal activity can be used to understand regulation of transcription factor activity. To generalize the intended target to other relatable targets, this assay endpoint is annotated to the growth factor intended target family, where the subfamily is hepatocyte growth factor.
A total of 1060 chemcials from the ToxCast library were tested in eight-point concentration-response experiments. Cell culture and cytotoxicity assays were conducted at Thermo Fisher Scientific's Custom Services facility (Madison, WI). A single lot of human HepaRG cells (Thermo Fisher Scientific, Frederick, MD) was used for the cell culture experiments. 96-well format collagen type I coated plates of human HepaRG cells were prepared using established methods. Briefly, cryopreserved HepaRG cells were thawed, plated at a density of approximately 100,000 cells/well in HepaRG Thaw, Plate, and General Purpose media (HPRG770, Thermo Fisher Scientific), and incubated for 48 hours. 0.5% DMSO was selected as vehicle control to balance the requisite need of DMSO in HepaRG cultures to maintain differentiation (for example, baseline metabolism, proportions of hepatocytes vs. cholangiocytes), while enabling further hepatic receptor pathway activation (for example, PXR and CAR) in response to chemical exposure. 48 hours after plating, the culture medium was replaced with HepaRG Serum-Free Incudtion Media. Cells were exposed to each test chemical in duplicate and maintained in CO2 incubators for another 48 hours. Chemical plates were thawed to room temperature and 200x concentrations of treatment groups were prepared. 8-point conentration-reponse curves were made with the highest exposure at 100 uM, followed by half-log dilutions, all in 0.5% DMSO. Each test plate contained variouse controls, induction positive controls (1mM phenobarbital), cytotoxicity positive controls ([…] aflatoxin B1), vehicle controls (0.5% DMSO), and total lysis controls (0.5% DMSO). Cell morphology images were taken using an Essen IncuCyte FLR automated microscope, with six 96-well plates imaged in about 24 minutes. Images were captured and exported and JPEG files. Spent culture media was transfered to black-well plates for the LDH assay, and remaining media was sorted at -80 C for later use. Cells were treated with RLT buffer and frozen until shipped for gene expression analysis. Total RNA was isolated from the cell suspension in 75 uL of Buffer RLT (Qiagen, Germantown, MD 20874) by Quintiles/Expression Analysis (Durham, NC) using a custom isolation procedure. Total RNA from each plate well was transferred to a preamplification plate. Fluidigm's 96.96 Dynamic ArrayTM (Fluidigm, Amsterdam, the Netherlands) technology was used for gene expression analyses by quantitative reverse transcription polymerase chain reaction (qRT-PCR, performed by Quintiles/Expression Analysis, Durham, NC)89. Standard TaqManTM Assays (Applied Biosystems/ThermoFisher Scientific, Foster City, CA) were used to assess the expression of 93 genes selected based on their selectivity and sensitivity to important hepatic receptors known to be modulated by environmental chemicals; importance in human hepatocyte functionality; and hepatotoxicity. […]
Take `O=C(c1ccccc1)C1CCCCC1`: the call was inactive.

As for `CSC(=O)c1cccc2nnsc12`, the result was inactive.

For `CCCN(CCC)C(=O)SCC`, the compound was classed as inactive.

On to `C[C@]12C[C@H](O)[C@H]3[C@@H](CCC4=CC(=O)CC[C@@]43C)[C@@H]1CC[C@@H]2C(=O)CO`, for which the outcome was inactive.

As to `O=C(c1ccc(O)cc1O)c1ccc(O)cc1O`, the call was inactive.

With `COC(=O)c1ccccc1C(=O)O`, the outcome was inactive.

For `CCCCC(CC)CN1C(=O)C2C3C=CC(C3)C2C1=O` (stereo not given), the call was inactive.

Usually AC50 stands for the midpoint of the concentration-response curve, whichever way the signal moves. For `S=C([S-])NCCNC(=S)[S-].[Mn+2]`, the AC50 is 7.5 µM (active).

For `CN(C)C(=O)Nc1ccc(Cl)c(Cl)c1`, the outcome was inactive.

As to `CCOC(=O)C(C)Oc1ccc(Oc2cnc3cc(Cl)ccc3n2)cc1` (stereo not given), the result was inactive.

`CC(C)(c1ccc(O)cc1)c1ccc(O)cc1`: the compound was classed as inactive.

Turning to `CCCCOC(=O)C(C)Oc1ccc(Oc2ccc(C(F)(F)F)cn2)cc1` (stereo not given), the outcome was inactive.

Consider `CCC(C)OC(=O)N1CCCCC1CCO` (stereo not given), for which the call was inactive.

As for `C[C@]12CC[C@@H]3c4ccc(O)cc4C[C@@H](CCCCCCCCCS(=O)CCCC(F)(F)C(F)(F)F)[C@H]3[C@@H]1CC[C@@H]2O` (stereo not given in full), the half-maximal activity concentration (AC50) was 0.0444 µM (active).

In the case of `CCCN(CCC)c1c([N+](=O)[O-])cc(C(F)(F)F)c(N)c1[N+](=O)[O-]`, the result was inactive.

With `Cc1nn(C)c(Oc2ccccc2)c1C=NOCc1ccc(C(=O)OC(C)(C)C)cc1`, the AC50 is 86.6 µM (active).

For the compound `OB(O)O`, the compound was classed as inactive.

As for `C#C[C@]1(O)CC[C@H]2[C@@H]3CCC4=CC(=O)CC[C@@H]4[C@H]3CC[C@@]21CC`, the compound was classed as inactive.

For the compound `O=C(O)c1ccccc1`, the call was inactive.

For `N#CSCSc1nc2ccccc2s1`, the call was inactive.

Turning to `CCN(CC)C(=O)c1cccc(C)c1`, the compound was called inactive.

Take `CC(C)(C)[C@@H](O)[C@@H](Cc1ccc(Cl)cc1)n1cncn1`: the compound was called inactive.

For `CCCCOC(=O)[C@@H](C)Oc1ccc(Oc2ccc(C(F)(F)F)cn2)cc1`, the result was inactive.

With `S=C(S)NCCNC(=S)S.[Mn+2].[S-]C([S-])=NCCN=C([S-])[S-].[Zn+2]`, the compound was called inactive; the AC50 is 3.68 µM (active) and 9.89 µM (active).

Take `CCOC(=O)COc1cc(-n2ncc(C(F)(F)F)c(C)c2=O)c(F)cc1Cl`: the result was inactive.

On to `CCOC(=O)C(C)Oc1ccc(Oc2nc3ccc(Cl)cc3o2)cc1` (stereo not given), for which the result was inactive.

As for `O=C(Nc1ccc([N+](=O)[O-])cc1Cl)c1cc(Cl)ccc1O`, the AC50 was 2.98 µM (active).

Regarding `COC(=O)c1ccc(I)cc1S(=O)(=O)NC(=O)Nc1nc(C)nc(OC)n1`, the result was inactive.

For the compound `c1ccc(Nc2ccccc2)cc1`, the result was inactive.

Regarding `C=CCOC(Cn1ccnc1)c1ccc(Cl)cc1Cl` (stereo not given), the compound was classed as inactive.

On to `O=C(O)C1(C(=O)Nc2ccc(Cl)cc2Cl)CC1`, for which the compound was called inactive.

Take `CCCOC(=O)c1ccc(C(=O)OCCC)nc1`: the outcome was inactive.

In the case of `CC(=O)S[C@@H]1CC2=CC(=O)CC[C@]2(C)[C@H]2CC[C@@]3(C)[C@@H](CC[C@@]34CCC(=O)O4)[C@H]12`, the call was inactive.

Turning to `C#CCOC(=O)[C@@H](C)Oc1ccc(Oc2ncc(Cl)cc2F)cc1`, the compound was classed as inactive.

As for `CCCCCOC(=O)COc1cc(N2C(=O)C3=C(CCCC3)C2=O)c(F)cc1Cl`, the compound was called inactive.

`CCCCCCC(C)OC(=O)COc1nc(F)c(Cl)c(N)c1Cl` (stereo not given): the outcome was inactive.

As for `c1ccc2[nH]c(-c3cscn3)nc2c1`, the compound was called inactive.

Consider `CC(C)CCCCCCc1ccc(O)cc1`, for which the call was inactive.

Regarding `CC(=O)[C@H]1CC[C@H]2[C@@H]3CCC4=CC(=O)CC[C@]4(C)[C@H]3CC[C@]12C`, the AC50 is 85.4 µM (active).
